# Biological target: Solute carrier family 2, facilitated glucose transporter member 1 (Homo sapiens) (UniProt P11166)
# Assay: ST_JUDE_LEISH: Cytotoxicity at 2uM final concentration against transgenic Leishmania Mexicana promastigotes LmGLUT1 that are glucose transport deficient and complemented with the human glucose transporter GLUT1. Activity is measured by DNA content using SYBR green in vitro
# Assay type: functional
# Sequence of Solute carrier family 2, facilitated glucose transporter member 1 (Homo sapiens) (P11166 whole entry): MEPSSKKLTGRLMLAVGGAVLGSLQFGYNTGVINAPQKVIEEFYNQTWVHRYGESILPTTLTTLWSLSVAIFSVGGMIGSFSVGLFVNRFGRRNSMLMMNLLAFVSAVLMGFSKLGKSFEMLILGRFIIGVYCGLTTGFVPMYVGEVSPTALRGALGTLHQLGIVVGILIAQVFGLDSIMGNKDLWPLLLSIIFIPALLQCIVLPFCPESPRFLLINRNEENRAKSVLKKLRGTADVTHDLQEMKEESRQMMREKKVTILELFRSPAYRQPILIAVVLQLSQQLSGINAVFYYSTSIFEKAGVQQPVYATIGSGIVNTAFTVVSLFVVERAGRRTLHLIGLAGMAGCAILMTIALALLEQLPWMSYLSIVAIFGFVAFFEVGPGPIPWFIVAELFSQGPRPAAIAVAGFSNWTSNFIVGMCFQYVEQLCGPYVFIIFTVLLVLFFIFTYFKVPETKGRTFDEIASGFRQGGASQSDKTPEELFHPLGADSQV
row,SMILES,inhibition
1,CN1CCN(Cc2ccc(-c3ccc4c(Nc5ccc(Oc6ccccn6)cc5)ccnc4c3)o2)CC1,-0.46%
2,N#CCCN1CCN(Cc2cccc(-c3ccc(-c4nc5cc(C(F)(F)F)ccc5[nH]4)cc3)c2)CC1,3.02%
3,CCCC(=O)c1cnc2cc(O)ccc2c1Nc1ccccc1C,6.19%
4,O=C(Nc1ccc(Cl)cc1C(=O)Nc1cccc(F)c1)c1ccc([N+](=O)[O-])cc1,0.5%
5,CO/C(=C\C=C\c1cc2cc(Cl)c(Cl)cc2[nH]1)C(=O)NC1CCN(CCNc2ccccc2)CC1,-1.91%
6,O=C(c1ccc(F)c2ccccc12)N1CCc2cc3nccc(N4CCN5CCC[C@H]5C4)c3cc21,3.66%
7,COc1ccc(CNc2nc(Nc3cccc(C#N)c3)nc(Nc3cccc(C#N)c3)n2)cc1Cl,3.25%
8,N=C(N)NC(=O)Nc1cc(Cl)c(Br)c(Cl)c1,3%
9,CCCC(C)n1ccc2c3c(N)nc(N)nc3ccc21 (stereo not given),47.3%
10,COc1ccc2nccc([C@@H](O)CN3CCC(NCc4nc5ccccc5[nH]4)CC3)c2c1,1.84%
11,COC(=O)Nc1cc(C(F)(F)F)ccc1N1CCC(CNS(=O)(=O)c2ccc(OC)cc2)CC1,7.63%
12,CCc1cn2c3c(cc(C(=O)N[C@@H](Cc4ccccc4)[C@H](O)CNCc4cccc(C)c4)cc13)N(C)S(=O)(=O)CC2,1.35%
13,O=C(NCCCCN1CC=C(c2ccc3c(c2OCc2ccccc2)CCCC3)CC1)c1ccc(-c2ccc(C(F)(F)F)cc2)cc1,-1.51%
14,CC(C)c1ncc(-c2ccncc2)c(C2CCC(CNC(=O)c3cccnc3)CC2)n1 (stereo not given),3.2%
15,CC(ON1C(N)=NC(N)=NC1(C)C)c1ccccc1 (stereo not given),5.91%
16,CCCN(C(=O)c1ccccc1C)c1nnc(-c2cccc(C)c2)s1,-3.02%
17,CC(Nc1ccc2c(c1)CCC2)C(=O)Nc1cc(C(F)(F)F)ccc1N1CCOCC1 (stereo not given),14.7%
18,O=C(CCc1ccccc1)N[C@H](Cc1c[nH]c2ccccc12)C(=O)N1CCC(NCc2ccc3c(c2)Cc2ccccc2-3)CC1,7.69%
19,COc1ccc(C2CC(c3cccs3)=NN2C(=O)CNc2ccccc2F)cc1OC (stereo not given),2.69%
20,O=C(N[C@@H](Cc1ccccc1)C(=O)NCc1cccc(C(F)(F)F)c1)c1ccc(O)c(-c2ccc(Cl)c(Cl)c2)c1,3.7%

row,SMILES,inhibition
1,CN(Cc1cccc(F)c1)C1CCN(c2cc(NC(=O)c3ccc(F)cc3)ccn2)CC1,6.99%
2,COc1cc(F)c2ncc(F)c([C@@H](O)CN3CCC(NCc4cc5c(cn4)OCCO5)CC3)c2c1,1.43%
3,Nc1ncc(-c2cn[nH]c2)cc1-c1nc2ccc(Cl)cc2[nH]1,2.56%
4,O=C(Cn1c(CCc2cccc(F)c2F)nc(=O)c2ccccc21)N(Cc1ccc(-c2ccc(C(F)(F)F)cc2)cc1)C1CCN(C2CCOCC2)CC1,1.91%
5,COc1cc(OC)c2c(c1Cl)O[C@]1(C2=O)C(=O)C(Cc2ccccc2)(Cc2ccccc2)C(=O)C[C@H]1C,2.41%
6,Cc1ccccc1C1CCN(C2CCC(NC(=O)/C=C/c3cccc(C(F)(F)F)c3)CC2)CC1 (stereo not given),1.86%
7,O=C(Nc1cccc(-c2nc3ccccc3s2)c1)c1ccccc1[N+](=O)[O-],0.94%
8,NS(=O)(=O)c1cccc(-c2ccc3c(O)ncnc3c2)c1,4.08%
9,CC(C)Cc1nc2nc(N)nc(N)c2cc1C(C)C,1.84%
10,O=C(Nc1ccc(N2CCCCC2)c(Cl)c1)c1ccc(Br)o1,1.4%
11,Fc1ccc(Nc2ccnc3cc(-c4cccc(CNCCN5CCOCC5)c4)ccc23)c(Cl)c1,2.04%
12,COc1cccc(OC)c1OCCCOc1c(C)nc(N)nc1N,0.61%
13,Cc1ccc(C2=NNC3(S2)C(=O)N(C)c2ccccc23)cc1 (stereo not given),5.66%
14,O=C(Nc1ccccc1)N1CCOC(CCN2CCC(F)(F)CC2)(c2ccc(Cl)c(Cl)c2)C1 (stereo not given),2.76%
15,CC(c1cccc(Nc2nccc(-c3c(-c4cccc(NC(=O)c5c(F)cccc5F)c4)nn4ccccc34)n2)c1)S(C)(=O)=O (stereo not given),3.25%
16,COC(=O)Nc1cc(C(F)(F)F)ccc1N1CCCC(NS(=O)(=O)c2ccc(C(C)(C)C)cc2)C1 (stereo not given),10%
17,O=C(NC1CCCC1)c1ccc(N2CCC(NCc3cccc(C(F)(F)F)c3)CC2)cc1,-0.33%
18,Cc1nc(-c2ccc(-c3ccc(NC(=O)c4coc5ccc(N6CC(C)NC(C)C6)cc45)cc3)c(C)c2)no1 (stereo not given),3.42%
19,CCCc1cc(Cc2cnc(N)nc2N)cc(CC)c1O,1.7%
20,COc1cc2nc(N(C)C)nc(Nc3ccc(OCc4ccccc4)cc3)c2cc1OC,0.24%
